Only some compounds are listed: those with a hit (about 9.4% of all), similar ones and a draw of the others.
SMN2 splice enh – enhancers of SMN2 splice variant expression. HEK293 SMN2-luciferase splicing reporter, luminescence, 30-36 h. AID 1458. 210,000 compounds, 2.8% hits. Potency, µM (doses to about 46.1 µM), inactives show at the top dose activity change, positive = activation, usual class: activators; also: % of control where 0% means no effect; nearly all actives have a fitted effect of over 55% in size
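HEK293 cells carry an SMN2 […]–luciferase reporter in which exon 7 inclusion puts luciferase in frame. Cells were plated 10-12 h before compound addition, then incubated 30-36 h at 37C. ONE-Glo luminescence was read; sodium butyrate at 4.5 mM final served as control.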
ELG1 DNA repair – blocks ELG1-dependent DNA repair in HEK293T cells. 330,000 compounds, 2.3% hits. Potency, µM (series often up to 46.1 µM), for the others: top-dose activity change, negative = inhibition, usual class: inhibitors. HEK293T ELG1-luciferase reporter, luminescence, 16 h; DNA damage induced by 5-fluorouridine; also: % is scaled to controls: 0 for no effect and ±100 for the full control effect; nearly all actives have a fitted effect of over 55% in size
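Step one: seed 2,000 cells per well. Step two: pin-transfer compound or DMSO alongside 5-fluorouridine. Step three: incubate 16 hr, 37 °C, 5% CO2. Step four: add ONE-Glo, wait 30 min, read luminescence.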
FLuc modulator – inhibits or activates purified firefly luciferase, miR-21 counter-screen | P08659 | Potency, µM (top dose mostly 57.5 µM), for inactives: at the highest dose activity change, negative = inhibition, actives largely listed as inhibitors | 360,000 compounds, 6.9% hits | purified FLuc, Km substrates, luminescence inhibition | AID 588342;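 also: plate controls were vehicle for no effect and reference inhibitor for full effect; nearly all actives have a fitted effect of over 55% in size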
Target sequence (P08659 whole entry, looked up): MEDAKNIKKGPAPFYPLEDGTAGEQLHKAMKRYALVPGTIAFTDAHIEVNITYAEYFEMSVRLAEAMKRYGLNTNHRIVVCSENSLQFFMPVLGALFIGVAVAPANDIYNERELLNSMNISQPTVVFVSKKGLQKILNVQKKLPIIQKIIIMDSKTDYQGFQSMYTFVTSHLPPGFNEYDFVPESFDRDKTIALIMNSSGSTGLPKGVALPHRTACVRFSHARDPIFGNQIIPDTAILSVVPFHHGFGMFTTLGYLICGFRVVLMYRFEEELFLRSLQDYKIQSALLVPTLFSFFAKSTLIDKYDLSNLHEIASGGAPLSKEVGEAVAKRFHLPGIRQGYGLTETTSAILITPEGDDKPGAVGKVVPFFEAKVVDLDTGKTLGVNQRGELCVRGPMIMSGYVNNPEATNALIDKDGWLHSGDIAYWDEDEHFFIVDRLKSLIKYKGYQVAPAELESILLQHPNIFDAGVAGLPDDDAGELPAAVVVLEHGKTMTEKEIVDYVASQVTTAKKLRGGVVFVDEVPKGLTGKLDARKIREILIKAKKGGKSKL
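Purified P. pyralis luciferase, 10 nM final, with Km-level 10 uM D-luciferin and 10 uM ATP in 50 mM Tris acetate pH 7.5, 10 mM Mg acetate, 0.01% Tween-20, 0.05% BSA; 6-point qHTS titration about 60 µM downward; luminescence read.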
ELG1 genotoxic – induces genotoxicity in HEK293T cells with luciferase-tagged ELG1; HEK293T ELG1-luciferase reporter, luminescence, 16 h; Potency, µM (highest dose often 46 µM), for the others: at the top dose activity change, positive = activation, most hits filed as activators; 330,000 compounds, 1.3% hits; AID 504466; also: % of control where 0% means no effect; nearly all actives have a fitted effect of over 60% in size
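Quantitative HTS format in 1536-well plates. HEK293T ELG1-luciferase reporter cells receive test compound and are incubated 16 hr at 37 °C, 5% CO2; ONE-Glo added, 30 min room temperature, then luminescence read.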
Rab9 prom act – activates the Rab9 promoter; Huh7 Rab9 promoter-luciferase reporter, luminescence, 24 h; Potency, µM (titrated, usually from 9.22 µM), for the others: at the top dose activation, negative = inhibition, most hits filed as activators; 320,000 compounds, 2.8% hits; also: % of control where 0% means no effect; nearly all actives have a fitted effect of over 60% in size
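Steps: seed 1500 Huh7 Rab9-luc cells per well, rest 2 h at 37 °C; add compound in DMSO; incubate 24 h; add luciferase reagent, 10 min ambient; read luminescence.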
NPC1 promoter act – activates the NPC1 promoter; Huh7 NPC1 promoter luciferase reporter, 24 h; Potency, µM (titrated, usually from 9.22 µM), for the others: top-dose activation, most hits filed as activators; 320,000 compounds, 2.4% hits; also: % of control where 0% means no effect; nearly all actives have a fitted effect of over 60% in size
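Readout is luciferase luminescence, reflecting NPC1 promoter activation in stably transfected Huh7 cells after 24 h compound exposure at 37 °C in reduced-serum medium with 10% FBS.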
An asterisk follows results filed as active; u = inconclusive; x = no result given; [ ] = remark or other dose. Calls follow the shape of the dose curve; as a rule, active = well fitted curve in the direction sought with a large enough effect; inconclusive = small, poorly fitted or top-dose-only effect, or another doubt; inactive = no such curve, though single readings can be large; an effect the other way counts as inactive or inconclusive. Potency is read from the fitted curve at half-maximal effect.

SMILES | SMN2 splice enh | ELG1 DNA repair | FLuc modulator | ELG1 genotoxic | Rab9 prom act | NPC1 promoter act
COc1ccc(-n2cc(CN[C@H]3CCCCNC3=O)c(-c3cccc(F)c3)n2)cc1 | x | u | 17µM* | -2% | 0% | -1%
COC(=O)[C@H](Cc1ccccc1)NC(=O)O[C@@H]1C(=O)c2cc(OC)ccc2O[C@H]1c1cccc(OC)c1 | 18% | x | x | x | x | x
COc1ccc(Oc2cnc3ccccc3n2)cc1 | 19% | 28% | -10% | -3% | 3.5µM* | u
O=C(Cn1cc(SCc2ccc(F)cc2)c2ccccc21)N1CCCCC1 | x | x | -15% | x | x | x
COc1ccc(Nc2nc(N)c3ccccc3n2)c(OC)c1 | x | u | 7.6µM* | u | 4.5µM* | 3.5µM*
COc1cccc(/C=N/NC(=O)c2cc3c(OC)c(OC)ccc3[nH]2)c1OC | u | u | 11µM* | 4% | -12% | -16%
Cc1cc(C)c2cc(C(=O)Nc3ccc4c(c3)OCO4)[nH]c2c1 | x | 16% | u | 0% | 12% | 2%
O=C(Nc1nc(-c2nc3ccccc3s2)cs1)c1ccco1 | 22µM* | u | u | u | u | u
CCOc1ccc(NC(=O)c2cccc3ccccc23)cc1 | x | -24% | -17% | 4% | 14% | -11%
Cc1ccc(C)c(CSc2nc3c([nH]c4ccccc43)c(=O)n2C)c1 | x | x | 0% | x | x | x
C(=C\c1nc2ccccc2[nH]1)/c1ccccc1 | 0.28µM* | u | 0.3µM* | u | 0.4µM* | 0.18µM*
Cc1c(CCC(=O)O)c(=O)n2c([nH]c3ccccc32)c1C#N | -8% | 0% | 0% | 1% | 2% | 0%
COc1cccc(/C=C2\SC(=O)N(CC(=O)NC3CCS(=O)(=O)C3)C2=O)c1 (configuration not stated) | x | 8% | 17µM* | 6% | 0% | -14%
NS(=O)(=O)c1ccc(N/N=C/c2ccccc2Br)cc1 | 19% | u | u | 13% | 15% | 6%
CCOC(=O)C1=C(C)NC(=O)N[C@@H]1c1coc2cc(C)cc(C)c2c1=O | 0%[9.22 µM] | x | x | x | x | x
CC(C)c1ccc(C(=O)CSc2n[nH]c(-c3ccncc3)n2)cc1 | 33% | 4% | 15µM* | -1% | 3% | 3%
O=C(NCC1(c2ccccc2)CCCC1)C(=O)Nc1cccc(Br)c1 | 2% | x | 4% | x | x | x
COc1ccccc1N1CCN(c2csc3ccccc3c2=O)CC1 | x | x | 11µM* | x | x | x
O=C(CSc1nncc2ccccc12)Nc1cccc(C(=O)O)c1 | x | u | 11µM* | u | 21% | 22%
Cc1nc(SCC(=O)c2ccc(Cl)s2)c2oc3ccccc3c2n1 | 12% | 2% | 9.5µM* | 0% | u | u
CCCS/C(N)=N/N=C/c1cc(C)ccc1O | -14% | u | 2.4µM* | 6.5µM* | u | 3.2µM*
CCC1CN(C(=O)Nc2cc(Cl)c(OC)cc2OC)c2ccccc2O1 (configuration not stated) | x | x | -12% | x | x | x
CC(=O)N1CCN(c2ccc(NC(=O)c3ccc4c(c3)OCCO4)cc2)CC1 | -17% | 2% | u | 6% | 1% | -1%
COc1ccc(C(=O)NCC(c2cccnc2)N2CCc3ccccc3C2)cc1OC (configuration not stated) | x | x | 0.67µM* | x | x | x
Cc1ccc(Nc2nnc(-c3ccc4c(c3)OCO4)o2)c(C)c1 | 10%[9.22 µM] | u | 8.5µM* | u | u | u
SMILES | SMN2 splice enh | ELG1 DNA repair | FLuc modulator | ELG1 genotoxic | Rab9 prom act | NPC1 promoter act
COc1ccc(CNCc2ccc3c(c2)n(C)c(=O)n3C)cc1 | x | x | 0% | x | x | x
CCOc1cc(CNC(=O)CSc2n[nH]c(-c3ccccc3)n2)cc(OCC)c1OCC | x | x | -14% | x | x | x
CSc1nnc(-c2ccccc2SC)o1 | 0% | 18% | -7% | 3% | 1% | 1%
CC(=O)c1sc(-c2ccccc2)nc1C | -2% | u | -19% | 12% | 5% | 1%
Cc1cc(C)n(C(=O)CNC(=O)c2ccc(Cl)cc2Cl)n1 | x | -3% | 6.7µM* | 2% | 1% | 2%
COc1ccc(-n2nc(C(=O)c3cccs3)cc(-c3nc4ccccc4[nH]3)c2=N)cc1 | u | u | -1% | 23µM* | 0% | -6%
O=C(N/N=C/c1sc(N2CCOCC2)nc1-c1ccccc1)c1ccccc1O | -66% | 18µM* | u | -9% | -2% | -1%
Cc1cc(Br)ccc1OCC(=O)NNC(=O)c1cnccn1 | -4% | -9% | 17µM* | -4% | 1% | -1%
Cc1ccc2nc(-c3ccc4c(c3)NC(=O)CO4)cn2c1 | x | u | 0.85µM* | u | 1.1µM* | 1.6µM*
O=C(Cn1cnc2c(oc3ccccc32)c1=O)Nc1ccc(F)cc1F | x | x | -15% | x | x | x
CCOC(=O)CSc1nc2cc(OC)ccc2cc1C#N | 11µM* | u | u | 0.82µM* | 1.3µM* | 0.79µM*
CNC(=O)c1ccc(-c2ccc(F)cc2)s1 | u | u | 9.5µM* | 18µM* | u | u
COc1ccc(C(=O)CNc2cccc(F)c2)cc1 | x | u | 11µM* | u | 11%[1.84 µM] | u
CC(=O)Nc1ccc(-c2csc(NCc3ccccc3)n2)cc1 | 17% | u | 19µM* | u | u | 22%
COC(OC)c1ccnc(-c2ccc(OC(=O)c3ccccc3)cc2)n1 | -1% | 0% | 17µM* | 12% | -2% | 3%
Cc1cc2cc3c(cc2nc1SCC(=O)N1c2ccccc2CC1C)OCO3 (configuration not stated) | -32% | u | 5% | -3% | -2% | -6%
Cc1noc(C)c1COC(=O)c1ccccc1Sc1ccccc1C#N | -40% | 23µM* | u | 2% | 7% | 1%
O=C(c1ccc(F)cc1)c1cnc(Nc2ccccc2)s1 | x | u | 0.6µM* | u | 1.3µM* | 2µM*
CCS(=O)(=O)c1ccc2oc(Nc3ccc(OC)cc3)nc2c1 | 3% | 14% | u | 10% | 25% | 16%
COc1ccc(C2=CSC3=NNC4(CCCCC4)NN23)cc1 | 5% | u | u | 9% | u | -11%
Nc1c(C(=O)CSc2nnnn2-c2ccccc2)c(=O)[nH]c(=O)n1C1CC1 | x | -2% | x | 9% | x | x
CC1(C)CNc2cc([N+](=O)[O-])ccc2S1 | 14% | u | 27µM* | u | u | u
O=C(Nc1ccn(Cc2ccccc2F)n1)c1ccc(COc2ccccc2Cl)cc1 | -84% | u | -3% | -9% | -15% | -2%
Cc1cc(C)nc(-n2nc(C)c(Sc3ccc(F)cc3)c2N)n1 | 16µM* | u | 11µM* | u | 3.5µM* | 2.5µM*
N=C(N)S[C@H]1c2ccccc2-c2cc([N+](=O)[O-])ccc21 | -4%[9.22 µM] | x | x | x | x | x
CCn1ccc2cc(S(=O)(=O)N3CCC(C(=O)NCCOC)CC3)ccc21 | x | x | 4% | x | x | x

Source: PubChem
